In PubChem BioAssay AID504848 (National Center for Advancing Translational Sciences (NCATS), 2011):
Among all 2,300 compounds or so, about 1,400 (61%) were called active. Not shown: some 29% with an inconclusive outcome. The set was probably picked from earlier hits. Some of the results follow. Values without a mark were called inactive. The call rests on the fitted dose curve; in most records, active means well fitted inhibition curve with a large enough effect; inconclusive means small, poorly fitted or top-dose-only effect, or effect the other way; inactive means no such curve, though single readings can be large or run the other way.

Experiment: Confirmation screen for delayed death inhibitors of the malarial parasite plastid, 96 hour incubation; further: nearly all actives have a fitted effect of over 60% in size
Conditions: P. falciparum luciferase growth in erythrocytes; series mostly up to 28.7 µM; activity change, negative = inhibition: at the top concentration
Summary of the method: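 Two-generation (96 h, 37 C) exposure of P. falciparum carrying an integrated firefly luciferase reporter in erythrocytes, 0.1% parasitemia and 2% hematocrit final, Albumax-supplemented RPMI. Luminescence decrease measures growth inhibition.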
On the % scale 0 is the no-effect control and ±100 the full control effect; potency means the concentration at half of the fitted maximal effect.

SMILES	Potency	activity change, negative = inhibition [%]
COc1ccc(NC(=O)CCCn2nc(C)c3c(C)n(-c4ccccc4)nc3c2=O)cc1	11.2 µM (active)	–
Brc1ccc2[nH]c3c(c2c1)CCC3	–	5.44
COc1ccccc1Nc1nnc(SCC(=O)Nc2nc(-c3ccc(F)cc3)cs2)s1	10 µM (active)	–
Cc1cc(Sc2nnc(/N=C/N(C)C)s2)c2ccccc2n1	7.08 µM (active)	–
CC(=O)O[C@@]12CO[C@@H]1C[C@H](O)[C@@]1(C)C(=O)[C@H](O)C3=C(C)[C@@H](OC(=O)C(O)[C@@H](NC(=O)OC(C)(C)C)c4ccccc4)C[C@@](O)([C@@H](OC(=O)c4ccccc4)[C@H]21)C3(C)C (some centres not stated)	0.141 µM (active)	–
Cc1c(OC(C)C(=O)N2C[C@H]3C[C@@H](C2)c2cccc(=O)n2C3)ccc2c3c(c(=O)oc12)CCC3 (some centres not stated)	11.2 µM (active)	–
COCCn1c(=NC(=O)/C=C/c2ccccc2)sc2cc(NC(C)=O)ccc21	7.94 µM (active)	–
CN(C(=O)COc1coc(CN2CCN(c3ccccc3)CC2)cc1=O)c1ccccc1	10 µM (active)	–
CC(SC#N)C(=O)C12CC3CC(CC(C3)C1)C2 (configuration not stated)	12.6 µM (active)	–
COC(=O)c1ccc(Sc2nnnn2-c2ccccc2)c([N+](=O)[O-])c1	12.6 µM (active)	–
COC(=O)c1ccc(C2N=C(c3cccs3)CC(c3ccccc3O)N2)cc1 (configuration not stated)	5.62 µM (active)	–
CC(=O)/C(C#N)=C1\NC(=O)C(Cc2ccc(C)c(Cl)c2)S1 (configuration not stated)	12.6 µM (active)	–
COc1ccc(C2(c3ccc(OC)cc3)NC(=O)N(CC(=O)Nc3ccc(C(N)=O)cc3)C2=O)cc1	3.98 µM (active)	–
CSc1ccc(C2c3[nH]c4ccccc4c3CCN2C(=O)c2ccnn2C)cc1 (configuration not stated)	3.98 µM (active)	–
CCOc1ccccc1NC(=O)c1cc(S(=O)(=O)NCc2ccco2)ccc1F	11.2 µM (active)	–
O=C1c2cccc3cc([N+](=O)[O-])cc(c23)C(=O)N1CCN1CCCC1	12.6 µM (active)	–
COC(=O)[C@@]12CCCN1[C@H](c1ccc(-c3cccc(Cl)c3)c(OC)c1)[C@H]1C(=O)N(C)C(=O)[C@H]12	1.12 µM (active)	–
CC/C(=N\OC(=O)c1ccc(OC(C)C)cc1)c1ccc(C)cc1	11.2 µM (active)	–
O=C(CSc1nc2nn(-c3ccccc3)c(=O)c-2c2n1CCCCC2)c1ccc(O)c(O)c1	11.2 µM (active)	–
Cc1cccc(NC(=O)c2cn(-c3ccccc3)nc2-c2ccccc2)c1	14.1 µM (active)	–
Cc1ccc(C(=O)C(C(=O)/C=C/c2ccccc2)=C2SCCCS2)cc1	7.94 µM (active)	–
Cc1cc(C)c2[nH]c(C(=O)N3CCC(n4nccc4NC(=O)C4CC4)CC3)c(C)c2c1	7.94 µM (active)	–
COc1cc(/C=C2/CCC/C(=C\c3cc(O)c(OC)c(Cl)c3)C2=O)cc(Cl)c1O	7.08 µM (active)	–
Cc1cccc(NCc2cccc3ccccc23)n1	14.1 µM (active)	–

SMILES	Potency	activity change, negative = inhibition [%]
COc1cc2c(cc1OC)CN(C(=O)COc1ccccc1C#N)CC2	–	-97.4
Cc1sc(NC(=O)c2c(F)cccc2F)nc1-c1ccccc1	–	6.15
CN1C(=O)Cc2cc(S(=O)(=O)N3CCN(c4cccc(C(F)(F)F)c4)CC3)ccc21	12.6 µM (active)	–
COc1ccc(NC(=O)Cc2coc3cc(C)c(C(C)C)cc23)cc1S(=O)(=O)N1CCOCC1	7.94 µM (active)	–
CC(Oc1ccccc1F)C(=O)Nc1ccc2ccccc2c1 (configuration not stated)	–	11.9
COc1cc(C(=O)Nc2ccc(Nc3ccccc3)cc2)cc(OC)c1OC	5.01 µM (active)	–
COC(=O)[C@]1(CC(C)C)N[C@H](c2ccc(-c3ccc(F)cc3)c(OC)c2)[C@@H]2C(=O)N(C)C(=O)[C@@H]21	2 µM (active)	–
CCOc1ccc(C(=O)Nc2ccc(N3CCN(C)CC3)cc2)cc1	15.8 µM (active)	–
CN1C[C@@H]2C[C@H]1CN2c1cc2c(cc1F)c(=O)c(C(=O)O)cn2C1CC1	2 µM (active)	–
CC(=O)N1c2ccc(S(=O)(=O)NCCC(=O)NC3CCCC(C)C3C)cc2CC1C (configuration not stated)	14.1 µM (active)	–
O=C(CCl)Nc1ccc(Sc2ccc(NC(=O)CCl)cc2)cc1	2.51 µM (active)	–
CCC(C(=O)O)C1OC(C(C)C(O)C(C)C(=O)C(CC)C2OC3(C=CC(O)C4(CCC(C)(C5CCC(O)(CC)C(C)O5)O4)O3)C(C)CC2C)C(C)CC1C (configuration not stated)	0.178 µM (active)	–
C=CCn1c(SCc2cc(=O)n3cc(C)ccc3n2)nnc1-c1ccc(F)cc1	8.91 µM (active)	–
COc1ccc(NC(=O)Cc2ccc(Cl)cc2)cc1S(=O)(=O)N1CCCCC1	14.1 µM (active)	–
O=C(C1CCC1)N1CCc2cc(S(=O)(=O)NCc3ccco3)ccc21	–	-14.6
CCC/C(=N\NC(=O)c1ccco1)c1ccc(Cl)s1	12.6 µM (active)	–
CN(C)S(=O)(=O)c1ccc(NCC2COc3ccccc3O2)c([N+](=O)[O-])c1 (configuration not stated)	12.6 µM (active)	–
Cc1nnnn1/C(=C\c1ccccc1)C(=O)OCC(=O)N1CC2(C)CC1CC(C)(C)C2 (configuration not stated)	10 µM (active)	–
COc1ccc2nc3oc(C(=O)NCc4cccs4)cc3cc2c1	2.24 µM (active)	–
Cc1cc2nsnc2c(S(=O)(=O)N2CCN(C)CC2)c1C	–	27.1
O=C(CN1C2=NCCCN2c2ccccc21)c1ccc2c(c1)OCO2	7.08 µM (active)	–
CC(C)N(c1ccccc1)c1ccc(NC(=O)CCl)cc1	2.51 µM (active)	–
CC(C)(C)c1nc(SCC(=O)Nc2nc3c(s2)CCCC3)c2ccccc2n1	2 µM (active)	–
